Screening data: PubChem BioAssay, National Center for Advancing Translational Sciences (NCATS)
GPT2 inh: GPT2 alanine aminotransferase inhibition | Q8TD30 | Potency, µM (doses to about 57.7 µM), for the others: at the highest dose activity change, negative = inhibition, hits mostly inhibitors | 100,000 tested, 0.25% active | Recombinant GPT2, coupled pyruvate oxidase/HRP Amplex Red fluorescence | AID 1671188; note: potency is the fitted concentration of half-maximal effect; % is set by controls: 0 for no effect and ±100 for the full control effect; nearly all actives have a fitted effect of over 60% in size
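Recombinant GPT2 (10ng/uL) with 250uM a-KG and 2mM L-alanine, 30 min at room temperature, in HEPES pH 7.5 buffer. Pyruvate detected by pyruvate oxidase/HRP/Amplex Red fluorescence after 30 min in the dark; AOA (50uM) as positive control.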
IP6K1 inh: blocks human inositol hexakisphosphate kinase 1. Q92551. IP6K1 kinase, ADP-Glo luminescence, 2 h; hits give low values. activity change, % (series mostly up to about 58 µM). 140,000 tested, 0.81% active. AID 1645851; in the data active = activity change below about -25%; note: % is set by controls: 0 for no effect and ±100 for the full control effect
Target sequence (Q92551 whole entry, looked up): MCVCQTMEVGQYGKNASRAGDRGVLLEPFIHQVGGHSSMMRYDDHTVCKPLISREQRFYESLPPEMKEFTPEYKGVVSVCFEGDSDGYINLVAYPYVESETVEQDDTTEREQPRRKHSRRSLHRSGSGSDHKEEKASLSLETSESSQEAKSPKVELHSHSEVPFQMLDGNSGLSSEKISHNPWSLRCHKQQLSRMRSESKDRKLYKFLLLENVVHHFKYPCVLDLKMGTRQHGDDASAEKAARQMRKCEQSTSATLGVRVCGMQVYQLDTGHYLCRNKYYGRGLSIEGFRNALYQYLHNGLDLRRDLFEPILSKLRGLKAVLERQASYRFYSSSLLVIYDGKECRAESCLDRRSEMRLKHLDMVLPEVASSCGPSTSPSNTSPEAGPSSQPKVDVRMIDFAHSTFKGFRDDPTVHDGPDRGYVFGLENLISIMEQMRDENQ
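ADP-Glo luminescence measures ADP made by human IP6K1 during a 2 h RT reaction with ATP/IP6 (mix at 1.3 mM/130 uM); top library doses 57.5 and 19.1 uM final.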
IP6K1 inh cnf: confirmation of human IP6K1 inhibitors | shares compounds with IP6K1 inh | recombinant IP6K1 kinase, ADP-Glo luminescence, 2 h | Potency, µM (series often up to 49 µM), for inactives: at the top dose activity change, negative = inhibition, most hits filed as inhibitors | 1,200 tested, 13% active | AID 1645852; note: potency is the fitted concentration of half-maximal effect; % is set by controls: 0 for no effect and ±100 for the full control effect; nearly all actives have a fitted effect of over 65% in size
GPT2 inh cnf: human alanine aminotransferase 2 inhibition, confirmatory; shares compounds with GPT2 inh; GPT2 enzyme, coupled Amplex Red pyruvate fluorescence; Potency, µM, hits mostly inhibitors; 95 tested, 90% active
* marks the source's active call; other numbers are inactive results; i = inactive; ? = inconclusive; · = no result given; ! = repeats disagree; [ ] = dose if it differs, or a comment. Compounds with a hit are over-represented: about 0.82% of the library has one in this group of screens. Unless noted, calls come from the whole dose curve; as a rule, active = well fitted curve in the direction sought with a large enough effect; inconclusive = small, poorly fitted or top-dose-only effect, or another doubt; inactive = no such curve, though single readings can be large; an effect the other way counts as inactive or inconclusive.

SMILES	GPT2 inh	IP6K1 inh	IP6K1 inh cnf	others
O=C1Nc2ccccc2C12CCN(Cc1cccc3ccccc13)CC2	-7%	-47*	?
c1ccc2c(c1)Nc1ccccc1S2	11µM*!	-16	·	GPT2 inh cnf=2.8*
CC[C@H]1CN2CC[C@H]1C[C@@H]2CNC(=S)Nc1ccc(N(C)C)cc1	8.9µM*	-33*	-11%
C#CC1(O)CCC2C3CCC4=CC(=O)CCC4=C3C=CC21C (stereo not given)	i	-8	·
CCN(CC)C(=O)[C@@H]1C=C2c3cccc4[nH]cc(c34)C[C@H]2N(C)C1	?	-72*	2%
CC[C@H]1CN2CC[C@H]1C[C@@H]2CNC(=O)Nc1ccc(C(C)(C)C)cc1	0%[88.5 µM]	4	·
C=CC[C@]1(O)CC[C@H]2[C@@H]3CCC4=CC(=O)CCC4=C3C=C[C@@]21C	i	-45*	-16%
O=C(c1ccn[nH]1)N1[C@H]2CC[C@@H]1c1cnc(-c3ccccc3)nc1C2	i	39	·
CN1Cc2ccccc2-n2ccnc2C12CCN(C(=O)C1CCC1)CC2	2%	8	·
CC(C)NC(=O)N1C2CCC1CN(Cc1cccnc1)C2	0%[88.5 µM]	10	·
CC12Cc3cn[nH]c3C=C1CCC1C2CCC2(C)C1CCC2(C)O (stereo not given)	i	-47*	7.3µM*
O=C(Nc1ccccc1)N1[C@H]2CC[C@@H]1c1cncnc1C2	i	14	·
O=C1Nc2ccccc2C12CCN(Cc1ccc(F)cc1)CC2	i	-15	·
O=C(NC1CCCCC1)[C@H]1CN2CCC1C[C@@H]2Cn1cc(COc2ccccc2)nn1 (stereo not given in full)	1%[88.5 µM]	8	·
COc1cc(CCNCc2ccccc2O)c(OC)cc1C#N	?	24	·
CC(C)CN1Cc2ccccc2-n2ccnc2C12CCN(C(=O)c1cccc(F)c1)CC2	i	18	·
O=C1N(c2ccccn2)C[C@H]2CN(Cc3ccccc3)CCN12	-1%[88.5 µM]	0	·
O=C(c1ccccc1)N1C[C@@H]2C[C@H](C1)c1ccc(-c3cncnc3)c(=O)n1C2	0%[88.5 µM]	-6	·
CCOC(=O)[C@H]1CN(C(=O)c2ccc(SC)cc2)[C@]2(C)C(=O)N(CC3CC3)c3ccccc3[C@H]12	-5%[27.3 µM]	-7	·
O=C1Nc2ccccc2C12CCN(Cc1ccc(C(F)(F)F)cc1)CC2	-13%	-32*	?
CCOP(=S)(OCC)Oc1ccc2c(C)c(Cl)c(=O)oc2c1	-10%	-52*	6.5µM*
Cn1cccc1CN1CCC2(CC1)C(=O)Nc1ccccc12	?	-14	·
Cc1noc(C)c1CCN1CCC2(C1)C(=O)N(C)C(=O)N2C (stereo not given)	i	7	·
Cc1c(Cl)c(=O)oc2cc(OP(=O)(OCCCl)OCCCl)ccc12	1%	6	·
CCOC(=O)[C@H]1CN(C(=O)Nc2ccccc2)[C@]2(C)C(=O)N(CC3CC3)c3ccccc3[C@H]12	i	14	·
